The whole screen tested about 420,000 compounds, of which about 540 (0.13%) were called active. Shown is part of a subset that was picked to be rich in actives. A number with no mark means an inactive call. No stated cut-off is given here; in the data, active means activity change below about -50%; inconclusive means mostly about -30% to -49%; inactive means weaker than that.

Sequence of Phosphatidylinositol 4-kinase type 2-alpha (Homo sapiens) (Q9BTU6 whole entry, looked up): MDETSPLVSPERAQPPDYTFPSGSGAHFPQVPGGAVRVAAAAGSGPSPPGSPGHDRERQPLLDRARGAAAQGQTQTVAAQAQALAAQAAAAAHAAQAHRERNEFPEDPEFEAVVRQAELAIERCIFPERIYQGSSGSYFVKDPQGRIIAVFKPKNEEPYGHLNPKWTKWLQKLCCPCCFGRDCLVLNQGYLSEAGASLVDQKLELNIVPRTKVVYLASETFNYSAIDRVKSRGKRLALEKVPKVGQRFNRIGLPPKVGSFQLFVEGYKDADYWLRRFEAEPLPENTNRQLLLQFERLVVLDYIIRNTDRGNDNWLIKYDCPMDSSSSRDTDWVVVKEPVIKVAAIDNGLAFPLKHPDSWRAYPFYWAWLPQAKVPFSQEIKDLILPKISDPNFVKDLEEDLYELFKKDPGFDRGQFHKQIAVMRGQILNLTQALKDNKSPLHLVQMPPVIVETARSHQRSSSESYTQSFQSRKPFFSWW

This experiment has as its target Phosphatidylinositol 4-kinase type 2-alpha (Homo sapiens) (UniProt Q9BTU6). Briefly: qHTS for small molecular inhibitors of PI4K2A.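 On activity change, negative = inhibition: -100% = wells without enzyme as full effect.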 The note with it: purified PI4K2A, ADP-Glo luminescence, 1 h; at 76.9 µM, hits give low values. An excerpt: The phosphatidylinositol 4-phosphate (PI4P) is emerging as a key regulator of lipid transfer in ER-membrane contact sites. The four different phosphatidylinositol 4-kinase (PI4K) enzymes generate PI4P in different membrane compartments supporting distinct cellular processes many of which are crucial for the maintenance of cellular integrity but also hijacked by intracellular pathogens. The goal of this screening project is to search for small molecular inhibitors of PI4K2A based on a high throughput screening strategy.The ADP-Glo assay was used as a starting point to develop a miniaturized version for HTS applications. To implement the HTS screen, the PI4K ADP-Glotrade mark Kinase assay (Promega, V9102) was miniaturized for the 1536-well format used at NCGC.
For the robotic screening, the ADP-Glo assay using the ADP-Glotrade mark Kinase Assay kit from Promega was miniaturized and optimized on 1536-well white solid bottom plates (Greiner Bio-one). The substrate, 1.2 mM PI, prepared in the assay buffer (40mM Tris pH7.5, 20mM MgCl2, 1mM EGTA, 0.4% Triton X-100, 0.5mM DTT, 0.5mg/ml BSA) and PI4K2A enzyme, diluted also in the assay buffer to 4ug/mL, were dispensed onto the plates in equal volumes (1microl/well), pinned with 23 nL/well tested compounds or control followed by dispensation of 1microl/well 300microM ATP. The plates were incubated for one hour. Then, 2 µL/well of ADP-Glo reagent was added and incubated for 40 minutes. Next, 4microL/well of Kinase Detection Buffer was added to the plates and incubated for additional 40 minutes. All incubation steps were performed at ambient temperature. The resulting luminescence signal was measured on Viewlux plate reader (PerkinElmer). Adenosine, a partial non-specific inhibitor, was used as a positive control at 100microM final concentration to assess the assay's quality and plate-to-plate reproducibility. We also used "no enzyme" control to gauge the assay's maximal potential inhibition (IC100).
On the technique in general: Quantitative high-throughput screening tests each substance at several concentrations.
Turning to `C=CCN1C(=O)NC(=O)/C(=C/c2ccc(OCC(=O)Nc3ccc(C)cc3)cc2)C1=O`, the activity change, negative = inhibition was -53.5% (active).

As for `CCCOC(=O)c1cncn1C(C)c1ccccc1` (stereo not given), the activity change, negative = inhibition was -0.694%.

Take `CCC(=O)c1ccc(OCC(=O)N2CCN(CC(=O)Nc3ccc(C)cc3)CC2)cc1`: the activity change, negative = inhibition was -4.83%.

On to `CO[C@]12CC[C@@]3(C[C@@H]1[C@](C)(O)C(C)(C)C)[C@@H]1Cc4ccc(O)c5c4[C@@]3(CCN1CC1CC1)[C@H]2O5`, for which the activity change, negative = inhibition entry was “inactive”.

For the compound `C=CCN(CC=C)C(=O)Nc1ccc(OCC)cc1`, the activity change, negative = inhibition is 7.59%.

Source of the values: PubChem BioAssay AID1346378 (National Center for Advancing Translational Sciences (NCATS), 2018).
